hDAT+cocaine – changed hDAT dopamine uptake under cocaine IC80, either direction, primary screen, cocaine antagonist project, cell-based, LLC-PK1 hDAT, [14C]-dopamine uptake, MLSMR. LLC-PK1 hDAT cells, [14C]-dopamine uptake with cocaine IC80; actives deviate in either direction. B-score at 10 µM. 1.3% of 110,000 active. AID 449768, 2010;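 active means Z score or B-score, a plate-position-corrected score, falls beyond the plate's 99.7% confidence bounds, in either direction; inactive means both scores lie inside the 99.7% bounds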;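 further: scored against the spread of the other compound wells on the same plate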
Target sequence (Q01959 whole entry, looked up): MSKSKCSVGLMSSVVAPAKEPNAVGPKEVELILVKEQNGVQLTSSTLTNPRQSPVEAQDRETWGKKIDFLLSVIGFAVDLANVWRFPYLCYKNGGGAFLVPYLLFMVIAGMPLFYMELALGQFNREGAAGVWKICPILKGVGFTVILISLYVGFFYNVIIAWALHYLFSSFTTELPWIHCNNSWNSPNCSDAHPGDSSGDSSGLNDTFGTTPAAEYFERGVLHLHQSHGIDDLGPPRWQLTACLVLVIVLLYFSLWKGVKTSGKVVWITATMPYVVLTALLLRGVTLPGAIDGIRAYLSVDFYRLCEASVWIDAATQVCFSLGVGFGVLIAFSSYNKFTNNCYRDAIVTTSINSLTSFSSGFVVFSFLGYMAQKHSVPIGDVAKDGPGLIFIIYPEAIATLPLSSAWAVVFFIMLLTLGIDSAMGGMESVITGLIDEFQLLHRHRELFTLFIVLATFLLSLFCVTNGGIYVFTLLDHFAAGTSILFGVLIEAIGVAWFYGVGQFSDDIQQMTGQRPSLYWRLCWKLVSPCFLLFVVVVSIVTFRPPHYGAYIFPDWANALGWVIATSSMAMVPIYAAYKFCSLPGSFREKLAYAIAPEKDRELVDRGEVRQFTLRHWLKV
Cav32 inh – Cav3.2 calcium influx blockers – cell-based, Fluo-4 calcium fluorescence, FDSS, MLSMR library, primary screen. Voltage-dependent T-type calcium channel subunit alpha-1H (Homo sapiens), O95180. Cav3.2-expressing cells; hits give low values. B-score at 10 µM. 4% of 100,000 active. AID 449739, 2010;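 active means single-dose well whose peak fluorescence ratio is a statistical outlier from its plate by either plate-standardised score or position-corrected B-score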
PTK2B oligo ant – antagonists of Pyk2 self-association, primary screen, Q293 cells, FERM NanoBiT luminescence, HTS; hits give low values; z-score (the deposit names both 25 µM and 10 µM); 0.83% of 99,000 active; AID 1347419, 2020;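 active means Z-score of -3 or lower, scaled per plate to the spread of control and sample wells; inactive means z-score above -3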;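 further: negative z-score means lost luminescence so less FERM oligomerization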
SDO1 yeast rescue – growth rescue of sdo1-depleted yeast, primary screen, S. cerevisiae, bone marrow failure model | 0.21% of 140,000 active | AID 817, 2007 | z-score at 10 µM | S. cerevisiae sdo1-depleted JHY4D growth rescue, OD600 30 h; hits give high values; pdr5 snq2 efflux-pump mutant strain;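 active means z-score above 3 at both the 24 hr and the 30 hr optical density reads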;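 further: z-score against mean and SD of all compound wells on the same plate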
PLK1 PBD inh – Plk1 polo box domain binding inhibitors, primary screen, biochemical, fluorescence polarization; Serine/threonine-protein kinase PLK1 (Homo sapiens), P53350; 0.13% of 97,000 active; Plk1 PBD phosphopeptide binding; inhibition, %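 (tested at about 20 µM)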; in the data active means inhibition above about 34%, passing the limit was not always enough
PLK1 kinase inh – human PLK1 kinase inhibitors, primary screen, biochemical, TR-FRET; Serine/threonine-protein kinase PLK1 (Homo sapiens), P53350; recombinant PLK1 kinase, TR-FRET peptide phosphorylation; inhibition, % at 10 µM; 0.53% of 97,000 active;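 active means inhibition of 50% or more in the single-concentration screen; inactive means inhibition below 50%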;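 further: 0% = DMSO max control and 100% = H-89 dihydrochloride min control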
An asterisk follows results filed as active; nt = no result given. Hits are enriched below; roughly 4.7% of the tested compounds scored in any of these assays.

SMILES	hDAT+cocaine	Cav32 inh	PTK2B oligo ant	SDO1 yeast rescue	PLK1 PBD inh	PLK1 kinase inh
COc1ccc(OCC(=O)NNC(=O)C(=O)N2CCCC2)cc1	nt	nt	nt	0.72	nt	nt
Cc1ccccc1C1(CCN2CCCCC2)CCOC(C)(C)C1 (stereo not given)	nt	nt	nt	1.1	nt	nt
C=C1CCN(c2ccc(C(=O)NCc3ccc(OC)cc3)cc2[N+](=O)[O-])CC1	-0.28	-2.3	nt	nt	nt	nt
O=C(NCc1ccc(F)cc1)c1cc2sccc2n1Cc1ccc(F)cc1	0.65	-2.5	nt	-1.2	-2	-25
Cc1ccccc1Cc1c(C)nc2c(C(=O)NCc3ccco3)cnn2c1C	3*	-5.2	-0.7	-1.6	19	-3
O=S(=O)(/N=C(/c1ccccc1)N1CCCCC1)c1ccccc1	nt	nt	nt	0.16	nt	nt
O=C(NCCc1ccc(Cl)cc1)C1CCN(S(=O)(=O)c2cccc3nonc23)CC1	-2.2*	nt	-0.24	0.03	3	-10
CC(C)C(=O)NCCc1nc2ccccc2n1CCCOc1ccc(Cl)cc1	1.9	-5.6*	0.57	-1	-23	-7
O=C(c1cc2ccccn2n1)N1CCN(Cc2ccccc2)CC1	-0.0043	1.2	nt	0.93	-7	54*
O=c1c(O)c(-c2cccs2)oc2ccccc12	-0.0039	-3.8*	-1.1	-1.6	-135	-9
Cc1ccc(C(=O)OCC(=O)Nc2sc3c(c2C#N)CCCCC3)cc1NC(=O)c1ccco1	0.033	-3.8*	-1.2	-0.34	10	-12
CN1CCN(CCCc2c3c(cc4c2CCC4)CCC3)CC1	nt	nt	nt	-0.12	nt	nt
CCOC(=O)c1sc(NC(=O)c2cc(-c3ccccc3)nc3ccccc23)c(C#N)c1C	-0.23	-4.1*	-1.5	-0.89	8	-7
Cc1ccccc1Nc1nc(N)nc(CN2C(=O)NC3(CCCCC3C)C2=O)n1 (stereo not given)	-7.6*	1.1	1.3	-0.3	nt	nt
Cc1ccc(S(=O)(=O)N2Cc3ccccc3CC2C(=O)Nc2ccc3c(c2)OCO3)cc1 (stereo not given)	-0.055	-4.5*	-1.9	-0.56	1	-10
CC1=NN(Cc2ccccc2)C(=O)C1C(c1ccc(Cl)cc1)C(C#N)C#N (stereo not given)	nt	nt	nt	-0.37	nt	nt
COCCNC(=O)/C=C/c1c(Cl)cccc1Cl	nt	nt	nt	1.5	nt	nt
CCOC(=O)c1cccc(NC(=O)Nc2cc(OC)ccc2OC)c1	-0.21	-0.1	-3.4*	0.54	-7	-10
Cc1ccc(C(C)C)c(OCC(=O)Nc2ccccc2N2CCN(C)CC2)c1	1.3	-2.1	-0.12	-1.3	-24	-1
CCCn1c(NCc2c[nH]c3ccccc23)nc2ccccc21	0.82	-5.9*	0.35	1.1	-7	-2
Cn1cccc1Cc1nnc(SCC(=O)NCc2ccc(F)cc2)n1-c1ccc(F)cc1	-0.26	-4.1	nt	nt	nt	nt
Cc1ccc(NC(=O)C2C3CCCC2C3c2ccccc2)cc1 (stereo not given)	nt	nt	nt	-0.61	nt	nt
O=C(NN1C(=O)C2C(c3ccccc3)C=CC(c3ccccc3)C2C1=O)c1cccc(Br)c1 (stereo not given)	nt	nt	nt	-0.39	nt	nt
Cc1nnc(N/N=C/c2cc([N+](=O)[O-])c(N3CCC(C)CC3)cc2N2CCC(C)CC2)n1N	0.23	-6.7*	-1.4	-0.68	-3	-1
CCOc1ccc(NS(=O)(=O)c2ccc(NS(=O)(=O)c3ccccc3)cc2)cc1	0.31	-0.55	-0.58	0.32	-17	-4
CCc1cccc(NC(=O)CN(c2ccc(OC)cc2)S(=O)(=O)c2c(C)n[nH]c2C)c1	0.33	-4.2*	-3.2*	0.22	14	-16
COc1c(C)cccc1C(=O)Nc1ccc(N2CCN(S(C)(=O)=O)CC2)cc1	-7.9*	nt	-0.38	1	1	-13
COc1ccc(C2CC(c3ccc(Cl)cc3)Nc3nc(NC(=O)c4ccco4)nn32)cc1 (stereo not given)	0.33	-3.9*	-1.4	-1.3	12	-8
COc1ccc(N=C2NN=C(c3ccc4c(c3)OCCO4)CS2)cc1	3.1*	0.001	-1.9	0.1	2	-4
